This passage reports PBM binding z-score results from the supplement of paper PMC6555819.

Common to all, as to assay: PBM binding z-score (relative to random genomic background probes); higher = stronger binding; sequences stand for … in GC…GCGATTGACAGCGTAGAATGAAGG
Assay [1] relates to FXR:RXRa (NR concentration 270 nM, RXRa partner concentration 90 nM). A digest of the protocol:
(§1)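 Probes were double-stranded and carried 34-nt variable regions with direct-repeat seeds, single-nucleotide variants, half-site ablations and random human genomic background sequences, printed on custom Agilent 4×180K protein-binding microarrays. Arrays were incubated 1 h with ligand-free nuclear receptor dimers in PBS pH 7.4, 2% milk, 0.02% Triton X-100, 1 mM DTT, 0.2 mg/mL BSA and 0.4 mg/ml salmon testes DNA. Antibodies against each partner (one per run) detected binding, and scanned fluorescence was regression-normalized. Binding z-scores use the random background probes as reference.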

Assay [2] deals with LXRa:RXRa (NR concentration 270 nM, RXRa partner concentration 90 nM). The essentials:
as §1

Assay [3] has as its system LXRa homodimer (NR concentration 270 nM). The essentials:
as §1

Assay [4] concerns LXRb:RXRa (NR concentration 270 nM, RXRa partner concentration 90 nM). A digest of the protocol: as §1
Assay [5] deals with LXRb homodimer (NR concentration 270 nM). A digest of the protocol:
as §1

Assay [6] relates to PPARa:RXRa (NR concentration 270 nM, RXRa partner concentration 90 nM). A digest of the protocol: as §1
Assay [7] relates to PPARg:RXRa (NR concentration 180 nM, RXRa partner concentration 90 nM). A digest of the protocol:
as §1

Assay [8] has as its system PPARg:RXRa 270nM:90nM, anti-RXR (NR concentration 270 nM, RXRa partner concentration 90 nM). The essentials: as §1
In assay [9] the test system is PPARg:RXRa 30nM:10nM, anti-RXR (NR concentration 30 nM, RXRa partner concentration 10 nM). The essentials: as §1
Assay [10] has as its system PPARg:RXRa 90nM:30nM, anti-RXR (NR concentration 90 nM, RXRa partner concentration 30 nM). The essentials: as §1

For ACTATTAGTTGACATAGGGCAACCGATACGACGC, the PBM binding z-score stood at 0.176 in assay [1]; 0.333 in assay [2]; 0.152 in assay [3]; 0.7 in assay [4]; 0.719 in [5]; 0.537 in assay [6]. In addition, the PBM binding z-score in assay [7] was 1.45; in [8] it was 0.934; in assay [9], 0.646; in assay [10], 1.
In the case of TCTATTAGTTGAGGGGCAACCGACGAGTCCGTTT, the PBM binding z-score in [1] worked out at 0.999; in [2], 0.876; in assay [3] it was 0.028; in assay [4], 1.41; in assay [5], 0.923; in assay [6], 1.18. Moreover, the PBM binding z-score in assay [7] worked out at 0.143; in assay [8], 1.75; in [9] it was 3.58; in assay [10], 2.71.
With CCTCGGAGGACAACAAGAGGTCAGAGCTGCCAGA, the PBM binding z-score in [1] was 2.12; in [2] it was 3.5; in assay [3], 3.68; in assay [4], 2.35; in assay [5], -0.358; in assay [6], 2.82. The PBM binding z-score in assay [7] is 1.01; in [8], 1.62; in assay [9] it was -0.0713; in assay [10], 0.904.
In the case of AGAATGAGGTTACCAAAGATGAGGGAAACGCTTG, the PBM binding z-score in assay [1] is 1.89; in [2], 2.71; in [3], -0.269; in [4], 1.35; in assay [5], -0.264; in assay [6], 3.26. The PBM binding z-score is 2.61 in [7], 2.78 in [8], 1.03 in assay [9] and 1.94 in [10].
In the case of CCTAGCAGGCCAGGGTCAATCAAGCATTTCGCTT, the PBM binding z-score in assay [1] was 3.41; in assay [2] it was 2.94; in assay [3] it was -0.348; in assay [4] it was 3.36; in assay [5], -1.18; in assay [6], 4.23. Moreover, the PBM binding z-score in assay [7] was 0.925; in [8], 1.66; in assay [9], -0.329; in assay [10], 0.705.
As to TCTCGGAGGACACGAAAGGTTAGAGCTCGACATC, the PBM binding z-score in [1] is 1.18; in [2], 0.89; in [3], -0.0791; in [4], 0.782; in [5], -0.852; in [6] it was 1.46. Further, the PBM binding z-score in [7] amounted to 0.441; in [8] it was 1.69; in assay [9], 2.52; in assay [10] it was 2.03.
For the sequence TCGAGTAGGTTACCAATGGAGCATTCAGCTTTCT, the PBM binding z-score was -0.291 in assay [1]; 0.37 in assay [2]; -0.758 in [3]; -0.00248 in assay [4]; -1.32 in assay [5]; 0.92 in assay [6]. The PBM binding z-score came out at 0.264 in assay [7], 1.16 in assay [8], 1.33 in assay [9] and 1.08 in [10].
For CTACCAAGGTTAACAAGGTCGTTGATTACTATTC, the PBM binding z-score in assay [1] was 2.61; in assay [2], 3.3; in [3], 1.09; in [4], 2.89; in [5], 0.472; in [6], 3.28. In addition, the PBM binding z-score was determined as 1.03 in [7], 1.76 in assay [8], 0.841 in assay [9] and 1.46 in assay [10].
On to ACAATGAGGTTATACGTAGATCAGGGAAGAAAGT, for which the PBM binding z-score in [1] was 2.38; in [2] it was 2.12; in assay [3], -0.0615; in assay [4] it was 1.59; in [5], 0.813; in [6], 2.93. Moreover, the PBM binding z-score in assay [7] turned out to be 1.84; in [8], 1.69; in assay [9] it was 0.688; in assay [10] it was 0.925.
Turning to ATCTCTAGGTAACAAGTACAGTGAAAGAGAGGAC, the PBM binding z-score in assay [1] is 0.404; in assay [2], 0.297; in assay [3], 0.245; in assay [4], -0.0374; in assay [5], 0.894; in assay [6] it was 0.308. Moreover, the PBM binding z-score in [7] was 1.33; in assay [8] it was 1.36; in assay [9], 0.696; in [10], 1.02.
Regarding ATCTCTAGGTAAAAGTTCCGTGAATCCCGAGGAT, the PBM binding z-score is 0.485 in [1]; 0.395 in assay [2]; -0.0221 in assay [3]; -0.0121 in assay [4]; 0.845 in assay [5]; 1.5 in assay [6]. Besides, the PBM binding z-score in [7] was 2.36; in [8], 4.22; in assay [9] it was 2.6; in assay [10] it was 3.7.
For the sequence GCATATAGGTAATACAAGTTGAAAGTCCGATTGT, the PBM binding z-score in assay [1] was 0.281; in [2] it was 0.793; in assay [3] it was -0.112; in [4], 0.0778; in [5], -0.33; in assay [6], 1. Also, the PBM binding z-score in assay [7] is 1.05; in assay [8], 0.484; in [9], -0.0817; in [10], 0.166.
